# Source: article PMC4336329 (PLoS ONE, 2015)
# The campaign covered roughly 310,000 compounds. About 14,000 (4.5%) showed an effect of 50% or more. The effect is printed as a negative number. Many of the other results were omitted from the sample, so strong results are more common in it than they were.
# Target: human ether-à-go-go-related gene (hERG) potassium channel (human, UniProt Q12809)
# Assay: primary screen, population patch clamp on CHO cells stably expressing hERG; higher = less effect of the substance
# 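Note: peak tail current of the secondary pulse compared with the same well before compound.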
# Chain of human ether-à-go-go-related gene (hERG) potassium channel (Q12809 whole entry, looked up): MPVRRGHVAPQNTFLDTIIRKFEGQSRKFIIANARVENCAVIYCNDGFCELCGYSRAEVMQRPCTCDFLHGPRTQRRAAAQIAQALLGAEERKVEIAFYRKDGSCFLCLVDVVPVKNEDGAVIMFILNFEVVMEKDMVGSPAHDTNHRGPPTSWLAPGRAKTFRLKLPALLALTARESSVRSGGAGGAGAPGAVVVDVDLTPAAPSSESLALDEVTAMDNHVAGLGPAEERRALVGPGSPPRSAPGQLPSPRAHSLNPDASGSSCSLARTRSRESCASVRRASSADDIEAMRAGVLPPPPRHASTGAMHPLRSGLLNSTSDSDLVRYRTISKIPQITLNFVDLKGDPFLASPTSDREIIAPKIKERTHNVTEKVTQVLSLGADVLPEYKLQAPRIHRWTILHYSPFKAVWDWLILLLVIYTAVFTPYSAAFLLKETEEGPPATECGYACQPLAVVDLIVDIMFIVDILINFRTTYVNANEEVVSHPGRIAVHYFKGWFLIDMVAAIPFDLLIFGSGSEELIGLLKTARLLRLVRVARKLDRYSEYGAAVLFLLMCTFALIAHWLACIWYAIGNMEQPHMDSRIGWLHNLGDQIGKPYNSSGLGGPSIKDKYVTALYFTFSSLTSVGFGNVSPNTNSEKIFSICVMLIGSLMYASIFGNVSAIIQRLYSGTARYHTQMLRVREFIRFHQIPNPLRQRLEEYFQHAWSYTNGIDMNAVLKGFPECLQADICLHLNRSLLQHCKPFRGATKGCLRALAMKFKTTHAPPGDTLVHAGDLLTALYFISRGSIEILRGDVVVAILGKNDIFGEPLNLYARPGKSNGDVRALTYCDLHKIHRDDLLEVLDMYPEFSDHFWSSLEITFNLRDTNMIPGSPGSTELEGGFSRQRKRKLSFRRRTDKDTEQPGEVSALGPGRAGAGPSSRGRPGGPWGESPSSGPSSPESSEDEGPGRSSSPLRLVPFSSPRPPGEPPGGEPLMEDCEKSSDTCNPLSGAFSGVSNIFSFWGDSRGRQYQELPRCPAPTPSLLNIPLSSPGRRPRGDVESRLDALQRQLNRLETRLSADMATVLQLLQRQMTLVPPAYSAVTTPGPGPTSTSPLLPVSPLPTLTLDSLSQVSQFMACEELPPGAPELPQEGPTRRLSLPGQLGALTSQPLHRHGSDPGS
row,Structure (SMILES),"hERG current change (%, negative = inhibition) at 10uM"
1,CC(C)=NN1C(c2nonc2N)=NOC1(C)C,6.47%
2,Cc1ccc(C2NC(=O)NC3=C2CCc2ccccc23)cc1 (stereo not shown),2.59%
3,CC(=O)c1cc(CN2CCC(n3nccc3NC(=O)c3ccccc3Cl)CC2)cs1,-56.5%
4,CCOC(=O)C1CCN(c2nc3cc(OC)ccc3cc2C#N)CC1,-16%
5,CSc1ccc(S(=O)(=O)N2CCC(C(=O)N3CCOCC3)CC2)cc1,2.57%
6,COc1ccccc1CCCNC(=O)C1CCC(=O)N(CCc2ccc(Cl)cc2)C1 (stereo not shown),-60.5%
7,Cc1c(CC(=O)NCCCO)c(=O)oc2cc3c(cc12)CCC(C)(C)O3,17.6%
8,COc1cc([N+](=O)[O-])ccc1NC(=O)CN1CCCC1,3.84%
9,O=C(CCCn1c(SCc2cccc(F)c2)nc2ccccc2c1=O)NCC1CCCO1 (stereo not shown),8.35%
10,O=C(N/N=C/c1cccnc1)c1ccccc1OCc1ccc(Cl)cc1,-38.4%
11,Cn1c(N)c(C(=O)COC(=O)COc2ccccc2C#N)c(=O)n(C)c1=O,-23.2%
12,CCOC(=O)C1CCN(CCC(=O)Nc2ccccc2Cl)CC1.Cl,-19.3%
13,COC(=O)COc1ccc2occ(C(C)=O)c2c1,-3.74%
14,COc1ccc(CN2CCNC(=O)C2CC(=O)NCCCC2CCCC2)c(C)c1C (stereo not shown),5.39%
15,Cc1ccc(C)c(S(=O)(=O)N2CCCC2CNC(=O)C(=O)NCC2CCCO2)c1 (stereo not shown),-15.5%
16,COc1cc(/C=N/Nc2ccccn2)ccc1OCC(C)C,27.5%
17,COc1ccc(/C=N/Nc2ccc([N+](=O)[O-])cc2)cc1O,10.1%
18,O=C(Cn1cncn1)N/N=C/c1cccc2ccccc12,-4.06%
19,CCOCCCN(C(=O)c1snc(C(N)=O)c1N)C(C(=O)NCCC(C)C)c1ccc(F)cc1 (stereo not shown),-23.6%
20,Clc1ccccc1Cn1nnc2c(Nc3ccccc3)ncnc21,-0.775%
21,CCOC(=O)c1c(NC(=O)CSc2nnc(-c3ccncc3)n2Cc2ccco2)sc(C)c1C,-19.3%
22,COc1ccc(C[C@@H]2CN3C(=NC[C@@H]3C)N2CCNC(=O)c2ccc(C)c(Br)c2)cc1,-71.4%
23,Cc1ccc2c(c1)C1CN(C)CCC1N2C(=O)/C=C/c1ccc2c(c1)OCO2 (stereo not shown),-62.6%
24,Cc1ccc(CNc2nc3ccccc3n3nnnc23)cc1,10.6%
25,CC1Cc2cc(S(=O)(=O)N3CCCC(C(=O)N4CCCCC4)C3)ccc2N1C(=O)C1CC1 (stereo not shown),-4.84%
26,O=S(=O)(c1ccsc1)N1CC=C(c2ccccc2)CC1,15.7%
27,Cn1c(=O)cc(OCC(=O)N2CCCc3ccccc32)c2ccccc21,-3.03%

row,Structure (SMILES),"hERG current change (%, negative = inhibition) at 10uM"
1,CCn1c(SCC(=O)Nc2ccc(C(C)=O)cc2)nc2nc3c(cc2c1=O)CCCC3,-20.5%
2,O=c1nc2ccccc2c2n1CC(CN1CCN(c3ccc(F)cc3)CC1)N2 (stereo not shown),-68.6%
3,O=C(NCc1ccccn1)C1CC(=O)N(C2CCCC2)C1 (stereo not shown),9.62%
4,COc1ccc(CC(=O)NCC2CCCN(Cc3ccc(OC(F)(F)F)cc3)C2)cc1 (stereo not shown),-63.7%
5,C=CCN1CCN(C(=O)CCCc2ccccc2)CC1,26.1%
6,Cc1cc(C(=O)COc2cccc([N+](=O)[O-])c2)c(C)n1C1CC1,-35.7%
7,CCN(CCCNC(=O)CCC(=O)N1CCOc2ccccc21)Cc1ccccc1,-62.5%
8,Cc1nc(N(C)Cc2ccccc2)c2nnn(Cc3ccccc3)c2n1,-37.9%
9,Cc1ccccc1OCCOc1cccc(/C=N/NC(=O)Cc2nnc(N)s2)c1,14.2%
10,CCOC(=O)c1c(NC(=O)CSc2nccn2C)sc(C(=O)NC)c1C,-11.5%
11,Cc1ccc2nc(Nc3ccc(C)c(C)c3)c3nncn3c2c1,14.5%
12,NS(=O)(=O)c1ccc(NC(=O)CN2CCN(S(=O)(=O)/C=C/c3ccccc3)CC2)cc1,-9.04%
13,CN(CC(O)COc1c(F)cc(Br)cc1F)C1CCCCC1.Cl (stereo not shown),-65.9%
14,CS(=O)(=O)N1CCN(c2ccccc2NC(=O)c2cc(Br)ccc2Cl)CC1,-30.3%
15,O=C(Nc1ccccc1)OCCOc1cccc(Br)c1,1.49%
16,COc1cc(OC)c(-c2nc3cnccc3n2C)cc1OC,6.5%
17,CC(C)C1Oc2ccccc2N(CC(=O)N(C)C2CCCCC2)C1=O (stereo not shown),-10.1%
18,Cc1ccc2oc(C(=O)N3CCN(Cc4ncccc4C)CC3)c(C)c2c1,-78.3%
19,O=C(COc1ccccc1)N1CCN(S(=O)(=O)c2ccc(Cl)cc2)CC1,-2.27%
20,C=CCn1c(SCC(=O)N2CC(=O)Nc3ccccc32)nc2scc(-c3ccccc3)c2c1=O,-1.72%
21,Cc1ccc(N/N=C/c2ccncc2)cc1.Cl,4.03%
22,Cc1c(NC(=O)c2ccco2)cccc1-c1nc2cccnc2s1,-45.8%
23,O=C(c1ccccc1)N1CCN(c2ccc([N+](=O)[O-])c(NCC3CCCO3)c2)CC1 (stereo not shown),-76.9%
24,CN(C)CCN=Cc1c(O)n(CCC2=CCCCC2)c(=O)[nH]c1=O,-24.2%
25,CC1(C)NC(=O)N(CC(=O)N2CCN(c3ccc([N+](=O)[O-])cc3)CC2)C1=O,-66.1%
26,Cn1c2ccccc2c2cc(C(=O)NNS(=O)(=O)c3ccc(F)cc3)sc21,-5.97%
27,CCCNC(=O)CN(CCc1ccccc1)S(C)(=O)=O,8.94%

row,Structure (SMILES),"hERG current change (%, negative = inhibition) at 10uM"
1,CCCn1c(SCC(=O)Nc2ccccc2N2CCCCC2)nc2c1c(=O)n(C)c(=O)n2C,-29.9%
2,Cc1cc(OCc2cc(C(=O)N(Cc3nccn3C)C(C)C)no2)cc(C)c1Cl,-58.5%
3,Cc1cccc(NC(=O)NC2CC3CCC(C2)N3Cc2ccco2)c1 (stereo not shown),-2.61%
4,CC1CN(S(=O)(=O)c2ccc(C(=O)N(CCCN(C)C)c3nc4cc5c(cc4s3)OCCO5)cc2)CC(C)O1.Cl (stereo not shown),-28.8%
5,CSc1ccccc1C(=O)N1CCN(c2ccc(F)cc2)CC1,-17.5%
6,COCCCN1C(=O)C(O)=C(C(C)=O)C1c1cccc(F)c1 (stereo not shown),7.18%
7,CCOC(=O)c1[nH]c2ccc(OC)cc2c1NS(=O)(=O)c1ccc(Cl)s1,12.9%
8,O=C(CCc1nc(-c2ccccc2F)no1)NCCN1CCN(Cc2ccccc2)CC1,-43.2%
9,CSc1ccccc1NC(=O)CSc1nnc(CNC(=O)c2ccccc2F)n1C,11.2%
10,CC(C)Cn1c(N)c(C(=O)COC(=O)c2cc(C(F)(F)F)nc3c(C(F)(F)F)cccc23)c(=O)n(C)c1=O,7.27%
11,CC1Cc2ccccc2N1C(=S)Nc1cccc(S(=O)(=O)N(C)C)c1 (stereo not shown),2.06%
12,CCCCn1c(SCc2cccc([N+](=O)[O-])c2)nc2ccsc2c1=O,10%
13,COc1ccc(N2CCN(CC(O)COc3ccccc3[N+](=O)[O-])CC2)cc1.Cl (stereo not shown),-44.1%
14,O=c1c2sccc2nc(SCc2ccc([N+](=O)[O-])cc2)n1Cc1ccccn1,-61.6%
15,COc1cccc(NC(=O)CN(C)C(=O)c2ccc(NC3CC3)c([N+](=O)[O-])c2)c1,-73.4%
16,Cc1ccc(Cl)cc1NC(=O)COC(=O)C1CCCCC1,7.48%
17,COc1ccc(C)cc1Nc1n[n+](-c2ccccc2)c(-c2ccc(SC)cc2)s1.[Cl-],-1.4%
18,C=CCn1c(SCC(=O)NC2CCCC2)nc2c([nH]c3ccccc32)c1=O,-40.8%
19,O=C(NCc1cccc(Cl)c1)c1ccc2c(c1)OCO2,0.973%
20,COc1ccc(Cn2c(C(F)(F)F)ccc(C(N)=O)c2=O)cc1,1.62%
21,COc1ccc(-n2nc3c(c2NC(=O)COc2cccc(OC)c2)CS(=O)(=O)C3)cc1,-29.5%
22,CC(C)(C#CCN1CCCCC1)OCCOC(c1ccccc1)c1ccccc1.Cl,-21.3%
23,Cc1ccc(-c2nnc(OCc3nc4ccccc4n3C)c3ccccc23)cc1,-12%
24,CCOC(=O)c1ccc(N2C(=O)C3CC=C(C)CC3C2=O)cc1 (stereo not shown),7.74%
25,O=C(NCc1cccnc1)c1ccccc1NS(=O)(=O)c1ccc(F)cc1F,9.6%
